Assay results reported in PubChem BioAssay AID1159580 (chemical genetic matrix, 2015).
Screen size: about 5,500 compounds; about 2,000 (36%) were called active. Another 18% or so got no clear call; they are omitted. Rule as the data show it: active = normalized growth mostly below about 0.91 (no sharp cut-off); inconclusive = no clear call, values can overlap the other calls; inactive = mostly above about 0.92. Some of the results follow.

Assay: chemical genetic growth profiling, strain panel (AID 1159580);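 also: tested at 20 µM; growth read once vehicle control cultures reached saturation at 30 °C; 1 = growth at the plate median or of vehicle wells; lower values mean less growth of the strain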
Conditions: S. cerevisiae deletion strains, growth OD

Measured: normalized growth

O=c1cccc2ccc(O)c(O)c2c1O
active: locus YAL021C, strain ccr4, hits give low values 0.443 | locus YAL026C, strain drs2, hits give low values 0.791 | locus YBL061C, strain skt5, hits give low values 0.901 | locus YBR009C, strain hhf1, hits give low values 0.822 | locus YBR023C, strain chs3, hits give low values 0.887 | locus YBR229C, strain ROT2, hits give low values 0.385 | locus YBR231C, strain swc5, hits give low values 0.853 | locus YCL029C, strain bik1, hits give low values 0.598 | locus YDL035C, strain GPR1, hits give low values 0.117 | locus YDL074C, strain BRE1, hits give low values 0.241 | locus YDL101C, strain DUN1, hits give low values 0.145 | locus YDL134C, strain PPH21, hits give low values 0.112 | locus YDL192W, strain arf1, hits give low values 0.579 | locus YDR069C, strain doa4, hits give low values 0.625 | locus YDR101C, strain arx1, hits give low values 0.734 | locus YDR137W, strain rgp1, hits give low values 0.161 | locus YDR159W, strain sac3, hits give low values 0.261 | locus YDR162C, strain NBP2, hits give low values 0.0859 | locus YDR297W, strain sur2, hits give low values 0.92 | locus YDR318W, strain mcm21, hits give low values 0.709 | locus YDR334W, strain swr1, hits give low values 0.885 | locus YDR335W, strain msn5, hits give low values 0.748 | locus YDR388W, hits give low values 0.718 | locus YDR392W, strain spt3, hits give low values 0.715 | locus YDR502C, strain sam2, hits give low values 0.372 | locus YEL003W, strain gim4, hits give low values 0.823 | locus YEL061C, strain CIN8, hits give low values 0.301 | locus YER015W, strain faa2, hits give low values 0.816 | locus YER111C, strain swi4, hits give low values 0.403 | locus YER155C, strain BEM2 (second series), hits give low values 0.73 | locus YER155C, strain BEM2, hits give low values 0.652 | locus YER167W, strain BCK2, hits give low values 0.45 | locus YFR010W, strain ubp6, hits give low values 0.795 | locus YGL086W, strain mad1, hits give low values 0.365 | locus YGL173C, strain kem1, hits give low values 0.791 | locus YGL248W, strain PDE1, hits give low values 0.185 | locus YGL253W, strain hxk2, hits give low values 0.875 | locus YGR135W, strain pre9, hits give low values 0.523 | locus YGR252W, strain gcn5, hits give low values 0.501 | locus YHR027C, strain rpn1, hits give low values 0.841 | locus YHR079C, strain IRE1 (second series), hits give low values 0.702 | locus YHR094C, strain hxt1, hits give low values 0.914 | locus YHR129C, strain ARP1, hits give low values 0.294 | locus YHR142W, strain chs7, hits give low values 0.762 | locus YHR200W, strain rpn10, hits give low values 0.626 | locus YIL066C, strain RNR3, hits give low values 0.104 | locus YIL073C, strain SPO22, hits give low values 0.134 | locus YIR030C, strain dcg1, hits give low values 0.836 | locus YJL095W, strain BCK1 (second series), hits give low values 0.871 | locus YJL095W, strain BCK1, hits give low values 0.0994 | locus YJL129C, strain trk1, hits give low values 0.562 | locus YJL134W, strain LCB3, hits give low values 0.477 | locus YJL164C, strain tpk1, hits give low values 0.844 | locus YJL166W, strain qcr8, hits give low values 0.872 | locus YJL187C, strain SWE1 (second series), hits give low values 0.106 | locus YJL187C, strain SWE1, hits give low values 0.893 | locus YJR075W, strain HOC1, hits give low values 0.358 | locus YKL068W, hits give low values 1.08 [resistant] | locus YKL160W, strain elf1, hits give low values 0.901 | locus YKR001C, strain vps1, hits give low values 0.453 | locus YLL026W, hits give low values 0.913 | locus YLR027C, strain aat2, hits give low values 0.897 | locus YLR039C, strain RIC1, hits give low values 0.179 | locus YLR058C, strain SHM2, hits give low values 0.126 | locus YLR221C, strain rsa3, hits give low values 0.854 | locus YLR258W, strain gsy2, hits give low values 0.903 | locus YLR262C, strain YPT6 (second series), hits give low values 0.397 | locus YLR268W, strain sec22, hits give low values 0.285 | locus YLR320W, strain mms22, hits give low values 0.689 | locus YLR330W, strain CHS5, hits give low values 0.615 | locus YLR342W, strain FKS1 (second series), hits give low values 0.183 | locus YLR342W, strain FKS1, hits give low values 0.893 | locus YLR370C, strain arc18, hits give low values 0.903 | locus YLR371W, strain rom2, hits give low values 0.651 | locus YLR418C, strain cdc73, hits give low values 0.26 | locus YML016C, strain PPZ1, hits give low values 0.0765 | locus YML032C, strain rad52, hits give low values 0.785 | locus YML120C, strain ndi1, hits give low values 0.208 | locus YML124C, strain tub3, hits give low values 0.742 | locus YMR058W, strain fet3, hits give low values 0.344 | locus YMR205C, strain PFK2, hits give low values 0.722 | locus YMR223W, strain ubp8, hits give low values 0.69 | locus YMR231W, strain pep5, hits give low values 0.463 | locus YMR263W, strain SAP30, hits give low values 0.481 | locus YMR307W, strain GAS1, hits give low values 0.34 | locus YNL067W, strain RPL9B, hits give low values 0.271 | locus YNL071W, strain lat1, hits give low values 0.87 | locus YNL209W, strain ssb2, hits give low values 0.722 | locus YNL233W, strain BNI4, hits give low values 0.419 | locus YNL307C, strain MCK1, hits give low values 0.799 | locus YNL322C, strain KRE1, hits give low values 0.105 | locus YNR052C, strain pop2, hits give low values 0.328 | locus YOL147C, strain pex11, hits give low values 0.65 | locus YOR061W, strain CKA2, hits give low values 0.255 | locus YOR069W, strain VPS5, hits give low values 0.176 | locus YOR070C, strain gyp1, hits give low values 0.902 | locus YOR083W, strain WHI5, hits give low values 0.86 | locus YOR106W, strain vam3, hits give low values 0.592 | locus YOR136W, strain idh2, hits give low values 0.712 | locus YOR144C, strain elg1, hits give low values 0.788 | locus YOR184W, strain ser1, hits give low values 0.332 | locus YOR270C, strain vph1, hits give low values 0.369 | locus YOR290C, strain snf2, hits give low values 0.376 | locus YOR316C, strain cot1, hits give low values 0.881 | locus YPL051W, strain arl3, hits give low values 0.672 | locus YPL078C, strain atp4, hits give low values 0.466 | locus YPL106C, strain sse1, hits give low values 0.815 | locus YPR163C, strain tif3, hits give low values 0.764 | locus YPR167C, strain met16, hits give low values 0.81 | strain wtn01, hits give low values 0.337
inactive: locus YAL030W, strain snc1, hits give low values 0.948 | locus YBR021W, strain FUR4, hits give low values 1.02 | locus YBR171W, strain sec66, hits give low values 0.928 | locus YCL011C, strain gbp2, hits give low values 0.913 | locus YCL016C, strain dcc1, hits give low values 0.938 | locus YCL061C, strain MRC1, hits give low values 0.949 | locus YCL069W, strain vba3, hits give low values 0.945 | locus YCR088W, strain abp1, hits give low values 0.961 | locus YDL005C, strain med2, hits give low values 1 | locus YDL040C, strain nat1, hits give low values 1 | locus YDL185W, strain tfp1, hits give low values 0.955 | locus YDR001C, strain nth1, hits give low values 0.975 | locus YDR195W, strain ref2 1.06 | locus YEL037C, strain rad23, hits give low values 0.938 | locus YEL061C, strain CIN8 (second series), hits give low values 0.922 | locus YER016W, strain bim1, hits give low values 0.96 | locus YER110C, hits give low values 1.01 | locus YGL078C, strain dbp3, hits give low values 1.03 | locus YGL167C, strain pmr1, hits give low values 0.955 | locus YGL227W, strain vid30, hits give low values 1.01 | locus YGL240W, strain doc1, hits give low values 0.995 | locus YHR013C, strain ard1, hits give low values 0.962 | locus YIL125W, strain kgd1, hits give low values 1.01 | locus YJL092W, strain hpr5, hits give low values 0.963 | locus YJL115W, strain asf1, hits give low values 0.954 | locus YJL154C, strain vps35, hits give low values 0.961 | locus YJL168C, strain set2, hits give low values 0.937 | locus YKL085W, strain MDH1 (second series), hits give low values 1.04 | locus YKL085W, strain MDH1, hits give low values 1.04 | locus YKR026C, strain gcn3, hits give low values 0.965 | locus YKR091W, strain srl3, hits give low values 0.99 | locus YLL001W, strain dnm1, hits give low values 0.917 | locus YLL041C, strain sdh2, hits give low values 0.944 | locus YLR102C, strain apc9, hits give low values 0.966 | locus YLR357W, strain rsc2, hits give low values 0.857 | locus YLR384C, strain iki3, hits give low values 0.944 | locus YMR078C, strain ctf18, hits give low values 0.965 | locus YMR125W, strain sto1, hits give low values 1 | locus YMR129W, hits give low values 0.976 | locus YNL248C, strain rpa49, hits give low values 0.912 | locus YNL250W, strain rad50, hits give low values 1.06 | locus YNL271C, strain bni1, hits give low values 0.97 | locus YNL298W, strain CLA4, hits give low values 0.982 | locus YNL322C, strain KRE1 (second series), hits give low values 0.959 | locus YNR049C, strain mso1, hits give low values 0.98 | locus YOL012C, strain htz1 0.205 | locus YOR001W, strain rrp6, hits give low values 0.892 | locus YOR080W, strain dia2, hits give low values 0.973 | locus YOR265W, strain rbl2, hits give low values 0.939 | locus YPL240C, strain hsp82, hits give low values 0.972 | locus YPR119W, strain clb2, hits give low values 0.984 | locus YPR141C, strain kar3, hits give low values 1.04
